# hgDAF-12 ag: agonists of H. glycines DAF-12 nuclear receptor; HEK293 GAL4-hgDAF12 UAS-luciferase reporter, agonist luminescence; normalized to butyrate control; activation, % at 6.8 µM; 1.8% of 370,000 active;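 active means activation above a cutoff set at the mean of all screened compounds plus 3 SD, cut at about 10% in these data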;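 further: 0% = DMSO wells and 100% = sodium butyrate wells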
# ssDAF12 agonist: activates DAF-12 receptor from parasite S. stercoralis; 1% of 370,000 active; activation, % at 6.8 µM; HEK293 ssDAF-12/GRIP1 lit1-tk-luc reporter, luminescence; % of 3 µM dafachronic acid response;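 active means activation above the mean over all tested compounds plus 3 SD, cut at about 0.9% in these data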;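 further: 0% = DMSO-only wells and 100% = 3 µM delta7-dafachronic acid wells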
# SMARCA2 act: activators of SMARCA2 function | AID 652017 | activation, % at 9.1 µM | 1% of 370,000 active | MG213 cells, MMTV-luciferase reporter, dexamethasone, overnight; in the data active means activation above about 7.8%;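 further: 0% = vehicle wells and 100% = reference activator wells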
# DAX1 inh-1: DAX1 (NR0B1) inhibition, primary screen; inhibition, % at 6.8 µM; 1.1% of 370,000 active; HEK293T StAR-luciferase reporter, SF-1/DAX-1 repression relief; AID 652010;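 active means inhibition above the mean over all tested compounds plus 3 SD, cut at about 3.6% in these data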;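 further: 0% = DAX-1 cells with DMSO and 100% = cells lacking DAX-1 with DMSO; higher inhibition means more luminescence from relief of DAX-1 repression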
# DAX1 inh-2: inhibits human nuclear receptor DAX1 | 0.99% of 340,000 active | P51843 | inhibition, % at 6.75 µM | AID 504766 | HEK293 Gal4-DAX1 luciferase reporter, luminescence;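 active means inhibition above the mean over all tested compounds plus 3 SD, cut at about 4.2% in these data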;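 further: 0% = DAX1-transfected cells with DMSO and 100% = empty-vector control cells with DMSO; inhibition shows as a rise in luminescence from relieved DAX1 repression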
# Target sequence (P51843 207-470 limits assumed): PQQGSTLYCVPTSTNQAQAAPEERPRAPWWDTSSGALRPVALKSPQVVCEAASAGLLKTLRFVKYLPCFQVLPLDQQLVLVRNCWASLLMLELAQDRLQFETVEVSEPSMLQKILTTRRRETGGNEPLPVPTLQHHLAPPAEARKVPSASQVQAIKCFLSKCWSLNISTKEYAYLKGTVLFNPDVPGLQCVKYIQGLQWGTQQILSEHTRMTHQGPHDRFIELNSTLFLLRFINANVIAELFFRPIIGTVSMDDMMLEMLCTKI
# hcDAF-12 act: activators of H. contortus DAF-12 nuclear receptor | 1.4% of 370,000 active | activation, % at 6.8 µM | HEK293 hcDAF-12 lit1-tk-luc reporter, luminescence; 0% DMSO, 100% Δ7-dafachronic acid;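 active means activation above the mean of all tested compounds plus 3 SD, cut at about 5.5% in these data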;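 further: 100% = response to 3 µM Δ7-dafachronic acid high control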
# SMARCA2 conf: confirmation of SMARCA2 (BRM) function activators; shares compounds with SMARCA2 act; 30% of 3,500 active; MG213 cells, MMTV-luciferase with dexamethasone, luminescence, overnight; MG213 cells expressing E1A, Rb sequestered; DMSO wells 0%, reference activator 100%; AID 652260; activation, % at 9.1 µM;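 active means activation above its plate's cutoff, the mean activation of tested wells plus 3 SD, cut at about 7.9% in these data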
# GAL4-VP16 Luc: activates GAL4-VP16 luciferase, flagging SMARCA2 activator hits; AID 686939; HEK293 GAL4-VP16 pG5luc reporter, luciferase luminescence; scaled: DMSO wells 0%, SAHA wells 100%; 41% of 3,500 active; shares compounds with SMARCA2 act; activation, % at 9.1 µM;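 active means activation above the solvent-only control well mean plus 3 SD, averaged across control plates, cut at about 5.2% in these data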
# LXRb hcDAF ctr: LXR-beta agonism as hcDAF-12 counter-screen; shares compounds with hcDAF-12 act; HEK293 Gal4-LXR tk-luc reporter, luminescence, 24 h; normalized: DMSO 0%, positive control 100%; activation, % at 6.8 µM; 3,400 tested, under 10 active;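 active means mean percent activation of the reporter above a cutoff set as the average over tested compounds plus their standard deviation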
# hcDAF12 conf: confirmation of H. contortus DAF-12 agonists. shares compounds with hcDAF-12 act. HEK293 hcDAF-12 lit1-tk-luc reporter, luminescence; % of Δ7-dafachronic acid response. activation, % at 6.8 µM. 61% of 3,400 active. AID 743032;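 active means mean activation across triplicate tests above the threshold derived from the earlier primary screen, cut at about 5.5% in these data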;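 further: 0% = DMSO only wells and 100% = 3 µM Δ7-dafachronic acid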
# hgDAF12 conf: hgDAF-12 agonism, confirmation assay; shares compounds with hgDAF-12 ag; HEK293 GAL4-hgDAF12 luciferase reporter, agonist mode; percent of butyrate response; activation, % at 6.8 µM; 80% of 3,300 active;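 active means mean activation over triplicate wells above the hit cutoff derived from the earlier primary screen, cut at about 11% in these data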;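 further: 0% = DMSO low control and 100% = 2 mM sodium butyrate high control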
# LXRb DAF12 ctr: LXR-beta agonism as DAF-12 counter-screen. shares compounds with hgDAF-12 ag. HEK293 Gal4-LXR luciferase reporter, 24 h. activation, % at 6.8 µM. 3,300 tested, under 10 active. AID 743051;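 active means mean activation of the triplicate above a set limit carried over from the primary screen, none filed active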
# Numbers without * were called inactive; nt = no result given. The list is not random: actives were taken first. Their share in the collection is about 4.8%.
SMILES,hgDAF-12 ag,ssDAF12 agonist,SMARCA2 act,DAX1 inh-1,DAX1 inh-2,hcDAF-12 act,SMARCA2 conf,GAL4-VP16 Luc,others
CNC(=O)c1cccn(Cc2ccc(C(F)(F)F)cc2)c1=O,-4,2.4*,-3,-1,1,0,nt,nt,
O=C(N/N=C/c1c(O)n(CCC2=CCCCC2)c(=O)[nH]c1=O)c1ccccc1,7,0,3,2,0,2,nt,nt,
CCCc1nc2ccccc2c(=O)n1-c1ccc(O)cc1,-1,-2,0,0,3,-1,nt,nt,
Cc1ccc(C(=O)C2CN3CCC2CC3)cc1 (configuration not stated),1,-1,2,0,4,-2,nt,nt,
Cc1cc(NC(=O)COC(=O)c2c(C)nn(Cc3ccccc3)c2C)no1,-1,-1,0,0,-1,-1,nt,nt,
Cc1cc(NC(=O)CCl)no1,-4,-1,8.9*,-4,-2,-1,1,0,
COc1cc2c3cc1Oc1cc(ccc1O)C[C@@H]1c4c(cc(OC)c(O)c4Oc4ccc(cc4)C[C@H]3N(C)CC2)CCN1C,-3,0,10*,4.5*,1,2,16*,1,
COc1ccc2c(c1)NP(=S)(Oc1ccccc1)N2 (configuration not stated),13*,0,7,1,4,5,nt,nt,hgDAF12 conf=8;LXRb DAF12 ctr=0
C=C1C(=O)OC2C1CCC(C)C1(O)C=CC(=O)C21C (configuration not stated),-7,0,8.4*,-1,-5,1,15*,2,
CCOC(=O)c1c(/N=C/c2c(O)n(-c3ccccc3F)c(=S)[nH]c2=O)sc2c1CCCC2,-3,-1,-5,0,1,-1,nt,nt,
COC(=O)C1=C(C(=O)OC)SC2(S1)C(C(=O)OC)=C(C(=O)OC)Sc1c2ssc1=O,-5,-1,62*,0,-3,2,-10,8.4*,
COc1ccc(N=Nc2c(O)[nH]c(=S)[nH]c2=O)cc1,8,-1,5,3.9*,3,2,nt,nt,
CN1CCN(CCC(C#N)(c2ccccc2)c2ccccc2)CC1,-1,-1,-7,1,-1,-1,nt,nt,
S=P1(Oc2ccccc2)Nc2ccccc2N1,12*,0,12*,2,2,3,5,3,
C=CCn1c(O)c(/C=C2\C=Nc3ccccc32)c(=O)[nH]c1=O,1,0,-2,0,nt,6.7*,nt,nt,LXRb hcDAF ctr=0;hcDAF12 conf=5
CN1C(CC(O)c2ccccc2)CCCC1CC(O)c1ccccc1 (configuration not stated),0,-1,6,1,1,2,nt,nt,
N#Cc1c(Br)n(C2OC(CO)C(O)C2O)c2ncnc(N)c12 (configuration not stated),18*,-1,63*,0,7.6*,1,52*,-1,hgDAF12 conf=10;LXRb DAF12 ctr=1
O=C1NC2C(=CC(O)C(O)C2O)c2cc3c(c(O)c21)OCO3 (configuration not stated),-16,-3,-10,-7,-7,-6,nt,nt,
c1ccc2sc(NC3=NCCN3)nc2c1,7,0,5,1,2,9.3*,nt,nt,LXRb hcDAF ctr=1;hcDAF12 conf=7.2*
CCCCn1c(=O)c(C(=O)Nc2ccsc2C(=O)OC)c(O)c2ccccc21,3,0,-1,1,0,7.2*,nt,nt,LXRb hcDAF ctr=0;hcDAF12 conf=5
CCCCn1c(=O)c(C(=O)Nc2ccccc2F)c(O)c2ccccc21,0,0,-2,0,0,7.0*,nt,nt,LXRb hcDAF ctr=0;hcDAF12 conf=6.1*
C[N+]1(C)C2CC[C@H]1CC(OC(=O)C(CO)c1ccccc1)C2 (some centres not stated),1,-1,0,0,0,-2,nt,nt,
CC1(C)N(O)C2CCCCC2N1O (configuration not stated),0,-1,-1,0,-1,-2,nt,nt,
C=C1C(=O)C(C)=C2C(=O)N3Cc4[nH]c5ccccc5c4CC3(C(=O)OC)C12 (configuration not stated),-2,-2,9.2*,-1,nt,0,7,3,
C=C1C(C)C2C(Cc3ccccc3)NC(=O)C23C(OC(C)=O)C=CC(C)(O)CC(C)CC=CC3C1O (configuration not stated),-3,-1,14*,3.8*,4.2*,1,14*,5,
SMILES,hgDAF-12 ag,ssDAF12 agonist,SMARCA2 act,DAX1 inh-1,DAX1 inh-2,hcDAF-12 act,SMARCA2 conf,GAL4-VP16 Luc,others
CCOP(=O)(OCC)c1cc(CC)ccc1O,-1,0,-3,0,0,0,nt,nt,
COc1ccccc1N1CCN(Cc2ccc(F)cc2)CC1,0,-1,-3,0,0,-1,nt,nt,
CCN1C(=O)NC(=O)/C(=C\c2ccc(N3CCOCC3)cc2OC)C1=O,1,0,-3,1,nt,1,nt,nt,
CN(C)c1ccc2c(c1)N=C(c1ccco1)OP2(=S)N1CCOCC1 (configuration not stated),4,1.9*,0,1,0,7.6*,nt,nt,LXRb hcDAF ctr=0;hcDAF12 conf=2
COc1ccc(Cn2c(N)c(C(=O)NCc3ccco3)c3nc4ccccc4nc32)cc1OC,-5,-1,2,-1,1,-2,nt,nt,
O=[N+]([O-])c1ccc(N(CCO)CCO)c2c1no[n+]2[O-],-11,-3,15*,-6,-5,-5,13*,1,
C=CCn1c(O)c(C(C)=NC2CCN(Cc3ccccc3)CC2)c(=O)[nH]c1=O,3,-2,-2,0,nt,-1,nt,nt,
COP(=O)(C#Cc1ccccc1)C(O)c1ccc(Br)cc1 (configuration not stated),0,-1,-3,0,1,-1,nt,nt,

# Screens from PubChem.
